# Experimental data as given in PubChem BioAssay.
# Calls of active or inactive are those of the source.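 Rule for the calls, unless noted: active = inhibition at or above 50% at 10 µM; inactive = inhibition below 50%.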
# Columns and labels:
# [1] = inhibitors of TNFa-induced NFkB p65 translocation, primary screen, imaging, HUVEC, MLSMR starter and 10KST1 sets (AID 438;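 active = inhibition above 20% together with a positive visual image hit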;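 note: compound added about 3h40 before a 20 min TNFalpha stimulation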;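 for inhibition: signal is the nuclear over cytoplasmic p65 intensity ratio per well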); conditions: HUVEC TNFa-induced p65 nuclear translocation; cell count: measured here: nuclei count (cytotoxicity indicator), at 2.08 µM; inhibition: at 2 µM, stronger effect = higher value, 0% TNFa-plus-vehicle, 100% no-TNFa wells
# [2] = inhibitors of mutant huntingtin aggregation, primary screen, imaging, exon1htt(103Q)mCFP cells, high-content imaging (AID 483;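 active = visual image review flags a hit and inhibition of aggregation exceeds 20%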;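 note: compound exposure lasted 3 days before fixation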;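 for nuclei count: percent of the per-plate median nuclei count of sample wells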); conditions: exon1htt(103Q)mCFP cell line, aggregate imaging, at 2 µM; inhibition of aggregation: stronger effect = higher value; nuclei count: measured here: cell count, toxicity
# [3] = inhibitors of E-selectin induction by TNFa, primary screen, imaging, HUVEC, immunofluorescence, MLSMR starter and 10KST1 sets (AID 487;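 active = visually confirmed hit in the image check and inhibition above 20%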;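 for inhibition: signal is fraction of cell area covered by stained E-selectin grains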;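 for nuclei count: 100% = median nuclei count of all wells on the same plate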); conditions: HUVEC TNFalpha-induced E-selectin immunofluorescence imaging, at 2 µM; inhibition: stronger effect = higher value; nuclei count: measured here: cell number, toxicity
# [4] = biological target: Voltage-gated potassium channel subunit beta-2 (Rattus norvegicus) (UniProt P62483); test: KvBeta enzyme negative modulators, primary screen, biochemical, NADPH fluorescence (AID 622;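 active = fluorescence slope higher than the sample average by over 3 SD, cut at about -0.22 in these data, passing the limit was not always enough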;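 note: slope of raw intensity against log time taken from 70 to 1610 s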); conditions: recombinant KvBeta, 4-cyanobenzaldehyde reduction, at 10 µM, stronger effect = higher value
# Voltage-gated potassium channel subunit beta-2 (Rattus norvegicus), sequence (P62483 whole entry, looked up): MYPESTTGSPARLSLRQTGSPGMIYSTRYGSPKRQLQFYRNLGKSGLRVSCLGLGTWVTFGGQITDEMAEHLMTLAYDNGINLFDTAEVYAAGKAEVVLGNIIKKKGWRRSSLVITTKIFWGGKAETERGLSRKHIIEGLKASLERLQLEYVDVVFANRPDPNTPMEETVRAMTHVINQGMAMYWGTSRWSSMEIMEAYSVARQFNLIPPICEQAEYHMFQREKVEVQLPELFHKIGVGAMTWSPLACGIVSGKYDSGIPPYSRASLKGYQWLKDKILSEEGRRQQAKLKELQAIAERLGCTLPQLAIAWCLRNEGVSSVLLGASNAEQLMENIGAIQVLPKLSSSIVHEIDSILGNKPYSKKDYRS
# [5] = biological target: Voltage-gated potassium channel subunit beta-2 (Rattus norvegicus) (UniProt P62483); test: KvBeta positive modulators, primary screen, biochemical, NADPH fluorescence (AID 623;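 active = NADPH fluorescence slope more negative than the mean of all samples by about 3 SD, 99.7% confidence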;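 note: fluorescence intensity change per second fitted from 20 to 320 s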); conditions: Recombinant KvBeta, NADPH fluorescence decrease slope, 10 min; at 10 µM; stronger effect = lower value
# [6] = biological target: Alpha-2C adrenergic receptor (Homo sapiens) (UniProt P18825); test: modulators of alpha2C/GIRK thallium flux, primary screen, cell-based, HEK293 alpha2C/GIRK1/2 (AID 624;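 active = fluorescence slope after compound addition differing from the mean of all screened samples at 99.7% confidence, in either direction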;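 note: slope of fluorescence ratio to pre-addition baseline per second over 15 to 24 s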); conditions: thallium flux BTC fluorescence, at 10 µM, actives lie on both sides
# Alpha-2C adrenergic receptor (Homo sapiens), sequence (P18825 whole entry, looked up): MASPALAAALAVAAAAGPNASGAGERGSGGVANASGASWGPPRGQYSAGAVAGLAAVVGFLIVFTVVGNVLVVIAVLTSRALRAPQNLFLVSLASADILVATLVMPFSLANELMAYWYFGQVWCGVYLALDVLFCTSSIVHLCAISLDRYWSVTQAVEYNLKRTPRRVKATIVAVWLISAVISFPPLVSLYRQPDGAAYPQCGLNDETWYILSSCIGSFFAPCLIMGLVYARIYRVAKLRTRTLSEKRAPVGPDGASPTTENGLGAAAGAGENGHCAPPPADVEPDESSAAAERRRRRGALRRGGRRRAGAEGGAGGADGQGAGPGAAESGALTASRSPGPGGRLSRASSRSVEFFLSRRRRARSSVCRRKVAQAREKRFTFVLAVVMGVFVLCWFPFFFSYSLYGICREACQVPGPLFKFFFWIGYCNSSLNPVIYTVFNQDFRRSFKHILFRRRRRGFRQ
# [7] = inhibitors of Sendai virus-induced IRF3 signaling, primary screen, TLR/RLR signaling modifier project, cell-based, Sendai virus stimulus, luciferase, 10K MLSCN set (AID 602276); conditions: HEK293 RL24 IRF3 luciferase reporter, at 10 µM, stronger effect = higher value;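 note: firefly luciferase from ISG56 promoter only with Renilla not read in this screen; 0% = Sendai virus plus DMSO and 100% = medium plus DMSO without virus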
# [8] = inhibitors of poly I:C-induced TLR3 signaling, primary screen, cell-based, poly I:C stimulus, luciferase, 10K MLSCN set (AID 602277;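 active = inhibition of the reporter signal at or above 50%; inactive = inhibition below 50%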); conditions: HEK293-TLR3 RL24 IRF3 luciferase reporter, at 10 µM, stronger effect = higher value
Compound,cell count [1],inhibition [1],inhibition of aggregation [2],nuclei count [2],inhibition [3],nuclei count [3],fluorescence slope [4],NADPH fluorescence slope [5],slope [6],inhibition [7],inhibition [8]
O=c1c2[nH]c3ccccc3c2ncn1CCCn1ccnc1,717,-0.2% (inactive),-4.9% (inactive),99.9%,-21.4% (inactive),111%,-0.42 (inactive),3.1e-06 (inactive),0.00409 (inactive),26.3% (inactive),50.7% (active)
FC(F)(F)c1cc(-c2ccco2)nc(NCc2ccco2)n1,589,14.6% (inactive),28.3% (inactive),95.5%,-24.3% (inactive),94.8%,-0.194 (inactive),-3e-05 (inactive),0.00472 (inactive),14.2% (inactive),13.8% (inactive)
Cc1nc(-c2cccc(N)c2)cs1,726,-11% (inactive),-14.5% (inactive),77.8%,-35.4% (inactive),132%,-0.514 (inactive),-1e-05 (inactive),0.00706 (inactive),-3.62% (inactive),-15.1% (inactive)
Nc1nc(SCc2nc3scc(-c4cccs4)c3c(=O)[nH]2)n[nH]1,473,3.8% (inactive),10.7% (inactive),103%,-112% (inactive),116%,-0.432 (inactive),8.2e-06 (inactive),0.00447 (inactive),1.51% (inactive),4.54% (inactive)
CCOC(=O)N1CCN(C(=O)COc2ccc(Br)cc2Cl)CC1,317,2% (inactive),-6.6% (inactive),98.4%,-27.2% (inactive),118%,-0.445 (inactive),-5.1e-05 (inactive),0.00378 (inactive),6.45% (inactive),30.7% (inactive)
CCOc1cc(-c2nc(-c3ccccc3OC)no2)cc(OCC)c1OCC,575,7.7% (inactive),0.8% (inactive),98.3%,-68.3% (inactive),109%,-0.605 (inactive),-4.7e-05 (inactive),0.00447 (inactive),11.5% (inactive),12.6% (inactive)
CC(C)Cc1nnc(NC(=O)CCC(=O)N2CCOCC2)s1,597,8.1% (inactive),-2% (inactive),106%,17.3% (inactive),102%,-0.422 (inactive),-3.6e-05 (inactive),0.00514 (inactive),12.2% (inactive),10.8% (inactive)
c1cc2c(cc1Nc1nc(-c3ccc4c(c3)OCO4)cs1)OCCO2,351,0.4% (inactive),10% (inactive),104%,-36.9% (inactive),118%,-0.188 (inactive),-2.8e-06 (inactive),0.00387 (inactive),-63.5% (inactive),-126% (inactive)
CCOC(=O)/C=C1\SCC(=O)N1Cc1ccc(Br)cc1,562,-4.8% (inactive),-14.9% (inactive),96%,-49.7% (inactive),116%,-0.462 (inactive),-0.000366 (inactive),0.00633 (inactive),10.8% (inactive),20% (inactive)
COc1cccc(/C=N/n2c(-c3ccco3)nc3ccccc3c2=O)c1,692,-0.9% (inactive),-10.2% (inactive),74.5%,33.1% (inactive),105%,-0.293 (inactive),-4.4e-05 (inactive),0.00576 (inactive),-12.1% (inactive),-6.01% (inactive)
Nc1ncnc(Nc2ccccc2C(F)(F)F)n1,382,-3.3% (inactive),-11.5% (inactive),100%,-8% (inactive),107%,-0.487 (inactive),4.7e-05 (inactive),0.00593 (inactive),-28.4% (inactive),-11.7% (inactive)
CSCCC(NC(=O)c1ccco1)C(=O)OC(C)C(=O)NC(=O)NC1CCCCC1 (stereo not drawn),538,-6.1% (inactive),7.6% (inactive),88%,-79.7% (inactive),100%,-0.485 (inactive),1e-05 (inactive),0.00394 (inactive),13.1% (inactive),20.3% (inactive)
O=C(NCC1CCCO1)c1cccc(N2CCCC2=O)c1 (stereo not drawn),458,-18.6% (inactive),-1.3% (inactive),88.8%,-32.7% (inactive),115%,-0.376 (inactive),2.3e-06 (inactive),0.0057 (inactive),10.8% (inactive),4.03% (inactive)
O=C(O)[C@@H]1CCCN1c1ncnc2sc3c(c12)CCC3,434,-5.7% (inactive),0.1% (inactive),128%,-149% (inactive),247%,-0.412 (inactive),-2.3e-05 (inactive),0.00577 (inactive),17.9% (inactive),13.8% (inactive)
CCOc1ccc(N(CC(=O)OC)S(=O)(=O)c2ccc(OC)c(OC)c2)cc1,444,6.3% (inactive),-1.6% (inactive),104%,9.4% (inactive),101%,-0.455 (inactive),6.6e-05 (inactive),0.00363 (inactive),-8.61% (inactive),15.5% (inactive)
Cn1cccc1Cc1nnc(SCC(=O)Nc2ccccc2F)n1-c1ccc(F)cc1,878,-2.3% (inactive),-8.8% (inactive),108%,-44.3% (inactive),113%,-0.561 (inactive),-8.8e-05 (inactive),0.00608 (inactive),5.41% (inactive),24.9% (inactive)
C=CCN(CC=C)C(=O)c1ccncc1,267,-14% (inactive),4.9% (inactive),53.2%,-86.3% (inactive),110%,-0.501 (inactive),1.1e-05 (inactive),0.00479 (inactive),4.76% (inactive),5.55% (inactive)
COc1cccc(C2=NOC(C(=O)N3CCc4ccccc4C3)C2)c1 (stereo not drawn),606,4.7% (inactive),11% (inactive),97.3%,10.4% (inactive),107%,-0.605 (inactive),-4.1e-05 (inactive),0.00592 (inactive),-5.64% (inactive),-15% (inactive)
CN1/C(=C\C(=O)Nc2cccnc2)c2ccccc2CC1(C)C,360,-5% (inactive),-8.4% (inactive),91.1%,-31.3% (inactive),117%,-0.401 (inactive),-4.2e-05 (inactive),0.00677 (inactive),18.7% (inactive),19.4% (inactive)
CCCS(=O)(=O)NCCc1cc2cc(C)c(C)cc2[nH]c1=O,321,-18.8% (inactive),4.2% (inactive),84.9%,-16.4% (inactive),106%,-0.587 (inactive),-7.5e-05 (inactive),0.0056 (inactive),4.21% (inactive),-4.55% (inactive)
COc1ccc(C2C(C(=O)N3CCCC3)c3cc(OC)c(OC)cc3C(=O)N2C)cc1 (stereo not drawn),583,-21.8% (inactive),7.8% (inactive),111%,-71.5% (inactive),115%,-0.544 (inactive),-5.3e-05 (inactive),0.00513 (inactive),3.19% (inactive),12.2% (inactive)
COC(=O)CSc1ncccc1-c1nc2ccccc2[nH]1,473,-4.5% (inactive),-2% (inactive),111%,-48.5% (inactive),99.2%,-0.512 (inactive),3.1e-05 (inactive),0.00493 (inactive),-16.6% (inactive),-32.8% (inactive)
Cc1nnc2ccc(N3CCN(c4cccc(C(F)(F)F)c4)CC3)nn12,596,5.5% (inactive),-64.5% (inactive),32.1%,-68.3% (inactive),134%,-0.505 (inactive),-1.3e-05 (inactive),0.00619 (inactive),3.49% (inactive),11.9% (inactive)
Cc1ccc(N2CC(C)Cn3c2nc2c3c(=O)n(CC(=O)OCc3ccccc3)c(=O)n2C)cc1C (stereo not drawn),242,-3.2% (inactive),21.6% (inactive),77.7%,-43% (inactive),109%,-0.473 (inactive),-2.8e-05 (inactive),0.00778 (inactive),28.5% (inactive),16.6% (inactive)
COC(=O)c1ccc(CSc2nnc(-c3ccncc3)o2)o1,612,-2.2% (inactive),-8% (inactive),139%,-31.9% (inactive),114%,-0.596 (inactive),-3.4e-05 (inactive),0.00373 (inactive),12% (inactive),13.9% (inactive)
COc1ccccc1OCCCn1c(=O)oc2ccccc21,219,3.7% (inactive),3.2% (inactive),91.4%,-46.5% (inactive),94.4%,-0.506 (inactive),-4.3e-05 (inactive),0.00513 (inactive),-13.6% (inactive),-42.9% (inactive)
COc1ccc(Cn2nnnc2C(c2cc3cc(C)cc(C)c3[nH]c2=O)N2CCOCC2)cc1 (stereo not drawn),762,-12.9% (inactive),33.9% (inactive),113%,-9.5% (inactive),108%,-0.51 (inactive),-6.8e-05 (inactive),0.00452 (inactive),13.8% (inactive),24.9% (inactive)
O=C(CSc1nc2ccccc2s1)N1CCN(C(=O)c2ccco2)CC1,394,0.5% (inactive),10% (inactive),104%,-45.3% (inactive),102%,-0.377 (inactive),9e-06 (inactive),0.00381 (inactive),7.64% (inactive),22.8% (inactive)
